Data on 13 compounds can be found in PubChem BioAssay (NCATS).

The target of the experiment is Calcium and integrin-binding protein 1 (Homo sapiens) (UniProt Q99828). In words: Primary qHTS for Identification of Calcium Integrin Binding Protein 1 (CIB1) Competitor (AID 1508620).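 Further: GST tagged CIB1 binding a fluorescein labelled alphaIIb integrin peptide tracer; top concentration of the series differs between compounds.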 The settings on record: CIB1-GST / FITC-alphaIIb peptide fluorescence polarization; series mostly up to 114 µM. The method, boiled down:
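CIB1-GST (1 uM final) and compound incubated 15 min at room temperature before adding FITC-alphaIIb peptide tracer (100 nM final). Competition for binding read by fluorescence polarization (ex 480, em 540) after another 15 min at room temperature.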
On the technique in general: Quantitative high-throughput screening tests each substance at several concentrations.

SMILES strings stand for the structures. Inconclusive results are not listed. Where a call stands in place of a potency, no number is given. Values without a mark were called inactive. Calls of active or inactive are those of the source. The call rests on the fitted dose curve; in most records, active means well fitted inhibition curve with a large enough effect; inconclusive means small, poorly fitted or top-dose-only effect; inactive means flat fitted curve, though single readings scatter.

Chain of Calcium and integrin-binding protein 1 (Homo sapiens) (Q99828 whole entry, looked up): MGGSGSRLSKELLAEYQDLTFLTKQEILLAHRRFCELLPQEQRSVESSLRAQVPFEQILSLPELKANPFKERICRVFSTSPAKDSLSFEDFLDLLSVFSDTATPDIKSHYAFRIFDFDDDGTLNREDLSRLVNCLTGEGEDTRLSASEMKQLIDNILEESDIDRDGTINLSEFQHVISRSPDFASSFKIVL

On to `CC(C)(O)CC(CO)NC(=O)CC(O)CC(=O)Cc1ccccc1` (stereo not drawn), for which the Potency entry is “inactive”.
Consider `CNC(=O)c1cccc(-c2ccc3c(N4CCOC[C@@H]4C)nc(N4CCOC[C@@H]4C)nc3n2)c1`, for which the Potency result is “inactive”.
Take `CC1(C)CC[C@]2(C(=O)O[C@@H]3O[C@H](CO)[C@@H](O)[C@H](O)[C@H]3O)CC[C@]3(C)C(=CCC4[C@@]5(C)CC[C@H](O[C@@H]6O[C@H](C(=O)O)[C@@H](O)[C@H](O)[C@H]6O)[C@@](C)(CO)C5CC[C@]43C)C2C1` (stereo partly drawn): the Potency result is “inactive”.
On to `C[C@@H]1O[C@@H](OC[C@H]2O[C@@H](Oc3cc(O)cc4c3C(=O)C(O)(Cc3ccc(O)cc3)O4)[C@H](O)[C@@H](O)[C@@H]2O)[C@H](O)[C@H](O)[C@H]1O` (stereo partly drawn), for which the Potency entry was “inactive”.
On to `CC(=O)OC1C[C@]2(C)C(O)CC(C)=C[C@H](OC(=O)c3ccc(O)cc3)C2[C@]1(O)C(C)C` (stereo partly drawn), for which the Potency entry is “inactive”.
The same measure, in the same setting: then `CC1=CC(=O)CC(C)(CO)C1(O)/C=C/C(C)O[C@@H]1O[C@H](CO)[C@@H](O)[C@H](O)[C@H]1O` (stereo partly drawn), with “inactive”.
For the compound `COC(C(=O)N1Cc2[nH]nc(NC(=O)c3ccc(N4CCN(C)CC4)cc3)c2C1)c1ccccc1` (stereo not drawn), the Potency result is “inactive”.
As for `CC1(C)CC[C@]2(C(=O)O[C@@H]3O[C@H](CO[C@@H]4O[C@H](CO)[C@@H](O)[C@H](O)[C@H]4O[C@@H]4O[C@H](CO)[C@@H](O)[C@H](O)[C@H]4O)[C@@H](O)[C@H](O[C@@H]4O[C@H](CO)[C@@H](O)[C@H](O)[C@H]4O)[C@H]3O)CC[C@]3(C)C(=CCC4[C@@]5(C)CC[C@@H](O)[C@@](C)(C(=O)O[C@@H]6O[C@H](CO)[C@@H](O)[C@H](O)[C@H]6O)C5CC[C@]43C)[C@@H]2C1` (stereo partly drawn), the activity change, negative = inhibition was -1.15% [at 12.4 µM].
Take `NCCCNc1ccc(Nc2nccc(Nc3cc(C4CC4)[nH]n3)n2)cc1`: the Potency entry was “inactive”.
In the case of `O=C(O)COCCN1CCN([C@H](c2ccccc2)c2ccc(Cl)cc2)CC1`, the Potency result was “inactive”.
As to `CC1CCC2(C=O)C(CO)=CCCC2C1(C)CC(=O)O` (stereo not drawn), the Potency result is “inactive”.
With `CC1(C)CCC2(C(=O)OC3OC(CO)C(O)C(O)C3O)CCC3(C)C(=CCC4C5(C)CCC(O)C(C)(C(=O)O)C5CCC43C)C2C1O` (stereo not drawn), the Potency entry was “inactive”.
`CC1CC[C@]2(C(=O)O)CC[C@]3(C(=O)O)C(=CCC4[C@@]5(C)CC[C@H](O[C@@H]6O[C@H](CO)[C@@H](O)[C@H](O)[C@H]6O)C(C)(C)C5CC[C@]43C)C2C1C` (stereo partly drawn): the Potency result is “inactive”.
